Sampled rows, rich in hits. Any-hit rate of the full collection: about 7.9%.
MARV entry inh: Marburg virus entry inhibition. Marburg virus pseudotyped entry inhibition, cell reporter. Potency, µM (highest dose often 37.8 µM), most hits filed as inhibitors. 300,000 compounds, 1.8% hits. AID 540276; calls by dose curve; tested in HEK293 cells
HCMV inh: blocks human cytomegalovirus replication | HFF cells, HCMV-luciferase reporter, 72 h; hits give low values | activity change, negative = inhibition, % at 57.5 µM | 410,000 compounds, 4.5% hits; in the data active = activity change below about -60%; inconclusive = no clear call, values can overlap the other calls; inactive = above about -39%
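Steps: HFFs plated, 16 h 37C; compounds added; HCMV-luciferase added to MOI 1 PFU/cell; 72 h 37C; OneGlo reagent, 5 min room temperature; luminescence read, normalized to controls.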
LASV entry inh: blocks Lassa virus binding to or entry into cells; Lassa virus pseudotype entry inhibition, cell reporter; 300,000 compounds, 1.2% hits; AID 540256; Potency, µM (titrated, usually from 37.9 µM), most hits filed as inhibitors; calls by dose curve; tested in HEK293 cells; also: nearly all actives have a fitted effect of over 50% in size
FMDV antiviral: foot and mouth disease virus antiviral activity. Potency, µM (series often up to 57.9 µM), hits mostly inhibitors. FMDV antiviral cell-based qHTS. AID 1159524. 410,000 compounds, 1.2% hits; calls by dose curve; tested in HEK293T cells; also: read-out not given here; nearly all actives have a fitted effect of over 45% in size
HCV inhibitor: blocks hepatitis C virus; Potency, µM (doses to about 41.8 µM), usual class: inhibitors; Huh7.5.1 HCVcc-Cre infection, luciferase reporter, 44 h; AID 651820; 340,000 compounds, 3.4% hits; active = well fitted inhibition curve with a large enough effect; inconclusive = small, poorly fitted or top-dose-only effect, or another doubt; inactive = no such curve, though single readings can be large or run the other way
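Whole-lifecycle infectious HCVcc-Cre system; cells 1,000/well, compound then virus (~0.5 moi) added 4 h after plating, 44 h culture. Luciferase read 15 sec following 15 min substrate incubation, room temp.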
A number is an active result; . = inactive; ? = inconclusive; / = no result shown; ! = a repeat was not active; [ ] = remark or other dose.

SMILES	MARV entry inh	HCMV inh	LASV entry inh	FMDV antiviral	HCV inhibitor
CCN1C(=O)[C@@H]2[C@H]3[C@H](O)[C@H](O)CC(=NO[C@H](C)CN4CCCc5nc(C)c(C)cc54)[C@@H]3CC[C@H]2C1=O	.	/	/	/	/
CC(C)NC(=O)c1nnc2n1CCN(Cc1ccc(Cl)c(F)c1)C2	/	.	/	/	/
Cc1ccc(-n2c(=O)c3ccc(C(=O)NCc4ccco4)cc3n(Cc3ccc(Cl)cc3)c2=O)cc1	.	?	.	.	/
COc1cc(CN2CCN(Cc3ccc([N+](=O)[O-])cc3)CC2)c([N+](=O)[O-])cc1OC	/	-75.7	/	?	.
C#CCCCO/N=C1\C[C@@H](O)[C@@H](O)[C@@H]2[C@@H]3C(=O)N(Cc4ccccc4)C(=O)[C@@H]3CC[C@H]12	.	/	/	/	/
CCCc1nc(SCC(=O)N2CCOCC2)c2c(C)c(C)sc2n1	?	-78	.	.	.
Cc1ccn2c(Nc3ccc4c(c3)OCO4)c(-c3ccco3)nc2c1	?	.	.	.	/
CC(C)CN(C)Cc1c(C(=O)N2CCc3ccccc3C2)nc2ccc(Cl)cn12	11.2µM	.	.	.	?
O=C(N/N=C/c1ccccc1)c1ccco1	?	.	?	.	.
COc1cc2c(C(=O)N(C)c3cc(Cl)ccc3OC)cn(CC(C)C)c(=O)c2cc1OC	?	-61	.	.	/
Cc1ccc(-n2ncc3c2CCCC3NC(=O)c2ocnc2C)cc1C (stereo not given)	?	-89	?	?	?
O=C(NCC(c1ccco1)S(=O)(=O)c1cccs1)c1ccc(F)c(F)c1 (stereo not given)	/	.	.	.	/
COc1ccc(Cl)cc1NC(=O)CN(C)C(=O)C1CC(=O)N(Cc2ccc(C)cc2)C1 (stereo not given)	.	.	.	.	32µM
O=C(c1nn2c(C(F)(F)F)cc(-c3ccco3)nc2c1Br)N1CCCc2ccccc21	?	.	?	.	12.6µM!
CCN(CC)CCCNC(=S)N(Cc1cccs1)Cc1cc2cc3c(cc2[nH]c1=O)OCCO3	?	-104	.	.	.
O=C(COc1ccc(F)cc1)Nc1ccc2nc(SCC(=O)N3CCCC3)sc2c1	.	.	.	?	/
Cn1cc(/C=C(\C#N)C(=O)Nc2ncc(Cc3cccc(Cl)c3)s2)c2ccccc21	.	/	/	/	.
CC(CCN1CCCCc2nc(C)c(C)cc21)=NOC[C@@H](O)[C@H]1O[C@@H]2OC(C)(C)O[C@H]2[C@@H]1O	.	/	?	/	/
CC(=O)Nc1sc(-c2ccccc2)nc1-c1ccccc1	.	.	.	.	11µM
Cc1ccc(NC(=O)COc2ccc(CCO)cc2-n2nc3ccccc3n2)cc1C	?	?	?	.	13µM
COC(=O)c1ccc(NC(=S)N2CCN(Cc3ccccc3OC)CC2)cc1	/	-79.7	/	.	.
COC(=O)c1ccccc1-c1cc(C)cc2c1OC(CNC(=O)C1CCCO1)C2 (stereo not given)	/	/	/	.	/
CCc1[nH]nc(C(=O)NC2CCCc3c2cnn3-c2cc(C)cc(C)c2)c1C (stereo not given)	3.5µM	?	?	.	.
COc1ccccc1/C=C/C(=O)N1CCc2cc(OC)c(OC)cc2C1C (stereo not given)	?	.	?	.	22µM
COC(=O)c1cccc(NC2=NS(=O)(=O)c3ccccc32)c1	/	.	.	.	/
SMILES	MARV entry inh	HCMV inh	LASV entry inh	FMDV antiviral	HCV inhibitor
Cn1nnnc1Sc1ncnc2scc(-c3ccccc3)c12	7.08µM	-67.1	?	22.4µM	.
CS(=O)(=O)c1nc(S(=O)(=O)c2ccc(Cl)cc2)c(N2CCCCCC2)s1	.	?	.	.	.
COc1cc(OC)c2c(-c3cccc(-c4ccc(OC(F)(F)F)cc4)c3)cc(=O)oc2c1	/	.	/	.	.
NC(=O)C1(N2CCCCC2)CCN(c2nc(-c3ccccc3)cs2)CC1	?	.	.	?	?
CCOC(=O)c1sc(NC(=O)Nc2ccccc2Cl)cc1C	?	-74	7.9µM	.	?
Cc1cc(Cl)ccc1NC(=O)CN1C(=O)C(=O)c2ccccc21	.	.	.	.	/
N#CCCN(C(=O)COC(=O)c1cc(S(=O)(=O)N2CCOCC2)ccc1Cl)c1ccc(F)cc1	.	-71	.	.	.[8.37 µM]
COc1ccc2c(c1)C(n1c(C)ccc1C)C(=O)N2C (stereo not given)	/	.	/	/	/
Cc1cccc(CN2C(=O)NC(c3ccccc3)(c3ccccc3)C2=O)c1	?	-69.4	?	.	.
COc1ccc2c(-c3ccccc3)cc(SCC(N)=O)nc2c1	5.62µM	.	?	.	?
Cc1nn(-c2ccccc2)nc1C(=O)Nc1cccc(C(=O)NC2CC2)c1	/	.	/	32µM	/
COC(=O)c1cccc(NC(=O)Nc2ccc(Cl)c(Cl)c2)c1	.	-100.9	.	.	/
O=C(Nc1ccc(S(=O)(=O)N2CCCC2)cc1)c1cncc(Br)c1	/	.	/	?	.
CCc1cccc(C)c1NS(=O)(=O)c1cc2[nH]c(=O)c(=O)[nH]c2cc1C	/	.	.	.	/
COC(=O)CC=C[C@@H](C)[C@H](NC(=O)OCC(Cl)(Cl)Cl)c1cccc(OC)c1	.	/	/	/	/
Cc1ccc(NC(=O)CN(Cc2ccccc2)S(=O)(=O)c2ccc3nc(C)sc3c2)c(C)c1	/	.	?	.	/
Cc1cn2c(=O)c(S(=O)(=O)N3CCN(c4cc(Cl)ccc4C)CC3)c(C)nc2s1	/	.	.	.	/
CC1(C)[C@H]2CC[C@]1(C)[C@H](OC(=O)CC(=O)O)C2	.	/	/	/	/
COc1cc2c(c(OC)c1)[C@H](C=Cc1ccccc1)[C@@H]([C@H](O)CO)OC2	.	/	/	/	/
CCCCC(=O)NC(c1cccs1)c1cc(Cl)c2cccnc2c1O (stereo not given)	/	-100	/	.	2.2µM
NC(=O)c1ccsc1NC(=O)CCS(=O)(=O)c1ccc(F)cc1	.	-63	.	?	?
COCCCNC(=O)c1sc2ncn(CC(=O)Nc3ccc(C)c(Cl)c3)c(=O)c2c1C	.	.	.	.	?
O=C(CSc1nnnn1C1CC1)Nc1cccc(S(=O)(=O)N2CCCC2)c1	?	-74.8	.	.	.
CC(=O)N1CCc2c(sc(NC(=O)c3ccc4c(c3)OCCO4)c2C#N)C1	/	.	/	.	2.8µM
CCN(CC)c1ccc(C(=C2C=CC(=[N+](CC)CC)C=C2)c2ccc(N(CC)CC)cc2)cc1	/	-105.1	/	8.91µM	1.78µM
SMILES	MARV entry inh	HCMV inh	LASV entry inh	FMDV antiviral	HCV inhibitor
CCc1nnc(SCc2nc(-c3ccc(OC)c(OC)c3)oc2C)c2cc3sc(C)cc3n12	/	.	.	.	/
CN1CCN(S(=O)(=O)c2ccc3ccccc3c2)CC1	/	.	/	.	.
CCOC(=O)c1ccc(NC(=O)c2nc(SC(C)C)ncc2Cl)cc1	.	.	?	.	/
O=C(COc1ccc(C(=O)c2ccc(F)cc2)cc1)Nc1cccc(S(=O)(=O)N2CCOCC2)c1	.	.	?	32µM	6.3µM
O=C(COc1nncc2ccccc12)Nc1c(F)c(F)c(F)c(F)c1F	.	.	.	.	.
CCOc1cc(CNC(=O)NC2COc3ccc(OC)cc3C2)cc(OCC)c1OCC (stereo not given)	/	.	.	.	/
Nc1nc(=S)c2ncn(C3OC(CO)C(O)C3O)c2[nH]1 (stereo not given)	?	.	.	.	.
O=c1cc(CN2CCN(c3ccc(F)cc3)CC2)c2cc3c(cc2o1)CCCC3	?	-62	.	.	.
CCc1ccc(N2C(=O)C3C4C=CC(CC4)C3C2=O)cc1 (stereo not given)	/	.	/	.	.
COc1ccc2nc(SCC(=O)Nc3c(C)cccc3C)[nH]c2c1	.	.	.	.	.

From PubChem
